Measurements from publication PMC13494018.
A number with no mark means an inactive call. No rule for the calls is given here.

Target: CD276, Q5ZPR3
Sequence (Q5ZPR3 whole entry): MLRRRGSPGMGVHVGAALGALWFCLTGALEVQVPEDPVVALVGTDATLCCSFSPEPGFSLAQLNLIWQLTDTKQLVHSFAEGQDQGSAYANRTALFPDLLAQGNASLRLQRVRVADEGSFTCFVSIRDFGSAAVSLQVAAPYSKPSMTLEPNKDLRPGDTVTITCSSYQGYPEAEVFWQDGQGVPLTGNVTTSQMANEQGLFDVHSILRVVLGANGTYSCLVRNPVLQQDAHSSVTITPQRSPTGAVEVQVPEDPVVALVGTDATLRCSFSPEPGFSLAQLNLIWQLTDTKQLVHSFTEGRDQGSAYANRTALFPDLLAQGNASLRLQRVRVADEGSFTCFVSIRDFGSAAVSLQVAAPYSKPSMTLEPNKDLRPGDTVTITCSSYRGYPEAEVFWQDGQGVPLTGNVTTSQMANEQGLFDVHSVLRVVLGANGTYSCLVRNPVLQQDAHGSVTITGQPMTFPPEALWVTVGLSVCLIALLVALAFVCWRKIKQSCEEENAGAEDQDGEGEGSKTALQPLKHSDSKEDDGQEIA

B1: design_621_7e0052dc-ae49-49a0-b99f-9f3ee649cc2f_624_dldesign_0_cycle1_af2pred (protein)
chain: AEAAKKKVEELLAKAKEEAKKALEDPANIEKYRAEMSKLIAEANRIGIASTPEVNTLAGSGIEEVLKLLDEAVKKAK
B1 was tested, and the “binding in a display sort” value was “not found”.

B2: design_621_7e0052dc-ae49-49a0-b99f-9f3ee649cc2f_687_dldesign_0_cycle1_af2pred (protein)
chain: ALEEALERLKKQAEEAEKAGDKEAAKLAKKGAEQMEKAKTDPVAAMQALLAAAAEADKLAPKVGKVANRVAIEAIRGANAIFRAAQ
For B2, the “binding in a display sort” value was “not found”.

B3: design_621_7e0052dc-ae49-49a0-b99f-9f3ee649cc2f_501_dldesign_0_cycle1_af2pred (protein)
chain: GAEQVAFQTIVAGARHAARLENEEAAKEIAKVYADIAANLSKETQQKVLEAAKKIAKETEAGKKNGEIVVKELEKALEA
With B3 the “binding in a display sort” value was “not found”.

B4: design_621_7e0052dc-ae49-49a0-b99f-9f3ee649cc2f_2068_dldesign_0_cycle1_af2pred (protein)
chain: DETLKKAKEALKKAAKAAKKIGDEEIAKKVEEALKLLTPESAELALAMAEALLASLKTADGKENAAKIATALRSGVANVAAA
For B4, the “binding in a display sort” value was “not found”.

B5: design_621_7e0052dc-ae49-49a0-b99f-9f3ee649cc2f_2349_dldesign_0_cycle1_af2pred (protein)
chain: GEQALQIARAAYVSAKNLLKDAEATENLEDAEKLAELAEAMAKQALEVAKAAAAQSAEAVEYAKKAKEYAEEAKKLVEEKKKA
In the case of B5, the “binding in a display sort” value is reported as “not found”.

B6: design_621_7e0052dc-ae49-49a0-b99f-9f3ee649cc2f_1174_dldesign_0_cycle1_af2pred (protein)
chain: AEKDEIVEKLLRAAGTATYVAYAFKDDAATKAKATATNQKAREAIQLLGTDFSPEAVALAKEAIEDAEKLKAELEAAQA
In the case of B6, the “binding in a display sort” value is reported as “not found”.

B7: design_621_7e0052dc-ae49-49a0-b99f-9f3ee649cc2f_591_dldesign_0_cycle1_af2pred (protein)
chain: GEEEEKKKEVIEKRQEVLKLLAEAVRVGMEADPELASKAASESLELIAKADKYLKEGKYEEALAELEKAKEYVEKMLKEAKALLAAKL
B7 was tested, and the “binding in a display sort” value was “not found”.

B8: design_621_7e0052dc-ae49-49a0-b99f-9f3ee649cc2f_1640_dldesign_0_cycle1_af2pred (protein)
chain: GKKEEADKLVEEGNKLFEEAEALAKEGKVAEGSSKLIEGIKLYAEAAKLYREVDPAKADELYATAHAKSAKVNKLLLAAAR
With B8 the “binding in a display sort” value was “not found”.

B9: design_622_fcc41892-afde-4fb9-b6e8-b664fffd6a75_254_dldesign_0_cycle1_af2pred (protein)
chain: VDPEAQAKAEAEKMLEETKKAAEESPELAAETLNKGMAEMVKLAQANPEANEIYMKYGIEAAKKASEYIKELQEKRA
For B9, the “binding in a display sort” value was “not found”.

B10: design_621_7e0052dc-ae49-49a0-b99f-9f3ee649cc2f_452_dldesign_0_cycle1_af2pred (protein)
chain: EEDERRAEELRRRAEEMLEAAKRAASLPPAERARLLGEAARVVEEARELAERDPRYRPVYDLAVAAFNALATAVGRALAAAA
For B10, the “binding in a display sort” value was “not found”.

B11: design_622_fcc41892-afde-4fb9-b6e8-b664fffd6a75_148_dldesign_0_cycle1_af2pred (protein)
chain: GAAEEAAKVAAKGKALTDQAAAGDLETANALLGEALALLEEVARTGSPEAVAAAQAAVAALSKVVLAKAAA
For B11, the “binding in a display sort” value was “not found”.

B12: design_622_fcc41892-afde-4fb9-b6e8-b664fffd6a75_178_dldesign_0_cycle1_af2pred (protein)
chain: AAAAKAAAAAAAKAQTAEARALVEEAERLAETDPELAIEVARRAIALANRAALAAQRIGDAATAAEAMAVAERAAEVLTRAGRRARA
B12 was tested, and the “binding in a display sort” value was “not found”.

B13: design_621_7e0052dc-ae49-49a0-b99f-9f3ee649cc2f_590_dldesign_0_cycle1_af2pred (protein)
chain: SERKESVDAGVKAAADIGKYQAKEIAKEDPEKGAAYLKEVEETYEKALASSPEEAFALTNAAFRANAKLAAAAAAKKAAAA
For B13, the “binding in a display sort” value was “not found”.

B14: design_621_7e0052dc-ae49-49a0-b99f-9f3ee649cc2f_1809_dldesign_0_cycle1_af2pred (protein)
chain: GAELVRRTIEASARTARRAVEEARERAKTPEEVEAAAESARRILQVAVDIGANYPEVAGEAEELAAEVGEEAERTLEEARKEY
For B14, the “binding in a display sort” value was “not found”.

B15: design_621_7e0052dc-ae49-49a0-b99f-9f3ee649cc2f_1985_dldesign_0_cycle1_af2pred (protein)
chain: MAEEAEKLKKEAEKEFEKLKAEAKKYAAANGAKGQLAYQAVVGTGRSALDSLEALADDPERAKKTVEQLLAVAKDLVKSAAA
B15 was tested, and the “binding in a display sort” value was “not found”.

B16: design_621_7e0052dc-ae49-49a0-b99f-9f3ee649cc2f_2237_dldesign_0_cycle1_af2pred (protein)
chain: MREEINRRMVELSGRINALFPYAQQDPEVNALLGKALGDLLEAHATPDPEEAAELVERAEEYVEAAEARAAALAA
In the case of B16, the “binding in a display sort” value is reported as “not found”.

B17: design_621_7e0052dc-ae49-49a0-b99f-9f3ee649cc2f_505_dldesign_0_cycle1_af2pred (protein)
chain: AAAAAARAAALAVRDKYAAKAKEYAAEAEKYAPTDARVKELLDQGKAEAAKGDAALAAGDYAAAEGYYALAYAYYSAALNRALA
With B17 the “binding in a display sort” value was “not found”.

B18: design_621_7e0052dc-ae49-49a0-b99f-9f3ee649cc2f_1483_dldesign_0_cycle1_af2pred (protein)
chain: AEAERLLAEARAAVAKGRAAGLAAAEAGLGAALEAARAMDAEARALAAAAEAAGHPEVAEEIRRAAGAAINEVLARASQVALAKAA
With B18 the “binding in a display sort” value was “not found”.

B19: design_621_7e0052dc-ae49-49a0-b99f-9f3ee649cc2f_2346_dldesign_0_cycle1_af2pred (protein)
chain: AEVAEIAKKTAEEVKKLIEAGAPAEEAAAVLNAGIAAVIKAAKAAGPASAADLGKAMDIFKETAELIVAYERERAAEAA
For B19, the “binding in a display sort” value was “not found”.

B20: design_621_7e0052dc-ae49-49a0-b99f-9f3ee649cc2f_1478_dldesign_0_cycle1_af2pred (protein)
chain: AQALLDGVKRSSELAKEAEKYDPEAGKKILEVRTKGSAEASAVAVAGGTDAAVAAIAEKAAEEAKKLYEEAKKRAEERERE
B20 was tested, and the “binding in a display sort” value was “not found”.

B21: design_621_7e0052dc-ae49-49a0-b99f-9f3ee649cc2f_1427_dldesign_0_cycle1_af2pred (protein)
chain: AAAAAEAAALAQINALTATAVAAAKDPATQPVANAALGQASALAIAQHKVDPAAGAKASQALAAGVEATAAARAAAKAAAAAAAA
In the case of B21, the “binding in a display sort” value is reported as “not found”.

B22: design_622_fcc41892-afde-4fb9-b6e8-b664fffd6a75_7_dldesign_0_cycle1_af2pred (protein)
chain: NEHLKEAAKHLEKAIEADAETALQLAQEALSHLLAALREASPEVRPLVEEAISHVTQALVYLSEGGETVEKGREELKKALEHAEKAAA
For B22, the “binding in a display sort” value was “not found”.

B23: design_621_7e0052dc-ae49-49a0-b99f-9f3ee649cc2f_1011_dldesign_0_cycle1_af2pred (protein)
chain: DLEKKAKEHLEKAKKLAEKAAASNAAEASVYLSQAIEEASKAVELAKKAGPELYKKYSEEATKLVQRASKAVMAKAQAAA
In the case of B23, the “binding in a display sort” value is reported as “not found”.

B24: design_621_7e0052dc-ae49-49a0-b99f-9f3ee649cc2f_449_dldesign_0_cycle1_af2pred (protein)
chain: SSNVEKAKELARNLTESAALDPASGALAGRALLAAARNAAAALTPEQSAALAAELRAAVAANQPADPEARALFEQAAAVLAA
B24 was tested, and the “binding in a display sort” value was “not found”.

B25: design_621_7e0052dc-ae49-49a0-b99f-9f3ee649cc2f_606_dldesign_0_cycle1_af2pred (protein)
chain: DVAEVLVRTAQAVARQAQAAAALSPEEALAVAQANQQTVAVLLAAAKAAGSAEAVAAAQQAQATVAAVIAAAQARLAA
In the case of B25, the “binding in a display sort” value is reported as “binds (active)”.

B26: design_621_7e0052dc-ae49-49a0-b99f-9f3ee649cc2f_1562_dldesign_0_cycle1_af2pred (protein)
chain: EEKKEEARERGEELVKEAEELAEKAAATSALAAMEAAEYALEVQQEIVELYSEAGDEEGLEEFSARVNKIVAYLQKAALEAQKAEA
B26 was tested, and the “binding in a display sort” value was “not found”.

B27: design_621_7e0052dc-ae49-49a0-b99f-9f3ee649cc2f_896_dldesign_0_cycle1_af2pred (protein)
chain: SAAAAAAAAAKAVAAKTAEALVKQAEALIKEAEKSTKEEGLKLRKAAAENYKLAGTLYEQAGDTATAKKLKEEGEKVEKEAEEKA
B27 was tested, and the “binding in a display sort” value was “not found”.

B28: design_621_7e0052dc-ae49-49a0-b99f-9f3ee649cc2f_1792_dldesign_0_cycle1_af2pred (protein)
chain: EEAARQALLEAVTKTAIDLIKKADEAAKTDPAQAELYAYQAASLIASVLHQDPEKGKEVLEIAKKSAFGELITKKTEEMLKKIDAA
In the case of B28, the “binding in a display sort” value is reported as “not found”.

B29: design_621_7e0052dc-ae49-49a0-b99f-9f3ee649cc2f_1226_dldesign_0_cycle1_af2pred (protein)
chain: MEAEEYLEKAKEAAEKAKEAAAKGDLAAANAYLGKAIEYAAKAQEVGTPEIAEKANAELARAVKAVQAVAAKVAAA
With B29 the “binding in a display sort” value was “not found”.

B30: design_622_fcc41892-afde-4fb9-b6e8-b664fffd6a75_256_dldesign_0_cycle1_af2pred (protein)
chain: SAAAVAAAAAAASARQASAALEEALATGTPEEVLRAAETALKMAEVLAWAGEQSPAAQAALDALRAKAEAARKAVAAA
With B30 the “binding in a display sort” value was “not found”.

B31: design_621_7e0052dc-ae49-49a0-b99f-9f3ee649cc2f_741_dldesign_0_cycle1_af2pred (protein)
chain: MEELKKAAEAAEKLAEVTLAIAKQADPKLAEKAKKLKEEVKKVYEEGKKDPSTAKEKLKELEKLSKEITELAAEASKLAVAKAA
B31 was tested, and the “binding in a display sort” value was “not found”.

B32: design_621_7e0052dc-ae49-49a0-b99f-9f3ee649cc2f_1508_dldesign_0_cycle1_af2pred (protein)
chain: AKEEEEEAKKKAESVKKMVEVAKALAEYAKKSTDPQVAKIAANAAIGLANNAIEVGKKYPEAEPYAKEAEKVKEEAKKVIEEK
B32 was tested, and the “binding in a display sort” value was “not found”.

B33: design_622_fcc41892-afde-4fb9-b6e8-b664fffd6a75_169_dldesign_0_cycle1_af2pred (protein)
chain: AQRETIKNGILAMMRALALALDDPEKREEMIEALAGIAAQLPKEEGVRVIKEAAKEVAAKYPEKAEEILEAGERAVELAKKLS
B33 was tested, and the “binding in a display sort” value was “not found”.

B34: design_621_7e0052dc-ae49-49a0-b99f-9f3ee649cc2f_2499_dldesign_0_cycle1_af2pred (protein)
chain: AAAQQTFQNFLGYATLAAAYLATVDPAAAEELMALAAKARADPEKAKEYFAKAKELLTKHLDKLAAYSPEAGQAAQNAIDAANTLL
For B34, the “binding in a display sort” value was “not found”.

B35: design_621_7e0052dc-ae49-49a0-b99f-9f3ee649cc2f_1261_dldesign_0_cycle1_af2pred (protein)
chain: AADSVALGQANAEAMLAVADPSQLPAAAAAIAAASPAVAERARRIGLRLAEAAGADVAAFRAAYDAAVAAAKA
With B35 the “binding in a display sort” value was “not found”.

B36: design_621_7e0052dc-ae49-49a0-b99f-9f3ee649cc2f_1041_dldesign_0_cycle1_af2pred (protein)
chain: DPAAVAAAEDMWAIAQQTWAAFTANAATITPAQARQYAAVFATAAVAMEDAARRVSPELAVGYRARAAEMRARAAAARAAAAA
In the case of B36, the “binding in a display sort” value is reported as “not found”.

B37: design_621_7e0052dc-ae49-49a0-b99f-9f3ee649cc2f_1278_dldesign_0_cycle1_af2pred (protein)
chain: AANAAEQAARLGKALASAAKNAIEAGNLESARKIAEVAVAAGEEAAELAVKYLEAEDPEAGKIFRELVEEEKARRAAEAA
For B37, the “binding in a display sort” value was “not found”.

B38: design_621_7e0052dc-ae49-49a0-b99f-9f3ee649cc2f_1898_dldesign_0_cycle1_af2pred (protein)
chain: ALAEAQRRAERLEREVEEAERRIEEHADDAERLEELAERLERLAHEALRLAATAPNEVAQRAVEIAERAARAAERARATAERLR
With B38 the “binding in a display sort” value was “not found”.
